According to PubChem BioAssay (NCATS):
Records with an inconclusive call do not appear. Where a call stands in place of a potency, no number is given. Active and inactive are the calls of the source. The call rests on the fitted dose curve; in most records, active means well fitted curve in the direction sought with a large enough effect; inconclusive means small, poorly fitted or top-dose-only effect, or another doubt; inactive means no such curve, though single readings can be large; an effect the other way counts as inactive or inconclusive. Residues, ends and D or L forms follow the SMILES beside them. *: point of attachment. Cbz = O=C(OCc1ccccc1)*

What was measured:
[1] = target: Voltage-gated inwardly rectifying potassium channel KCNH2 (Homo sapiens) (UniProt Q12809); assay: qHTS Assay for Small Molecule Inhibitors of the Human hERG Channel Activity (AID 588834);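 further: lower thallium flux fluorescence means stronger hERG block; nearly all actives have a fitted effect of over 50% in size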; further: potency means the concentration at half of the fitted maximal effect
Method in brief: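 Cells were infected with hERG-BacMam virus for 4 hrs at room temperature, grown overnight, then seeded at 2000/well. After dye loading and roughly 10 min compound treatment, thallium influx was triggered and fluorescence recorded.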

[2] = target: Glutaminase kidney isoform, mitochondrial (Homo sapiens) (UniProt O94925); assay: qHTS for Inhibitors of Glutaminase (GLS): LOPAC Validation (AID 624146); further: nearly all actives have a fitted effect of over 60% in size; further: potency means the concentration at half of the fitted maximal effect
Method in brief: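 Compounds were pin-transferred onto hKGA, after which L-glutamine (1 mM solution) and a detection mix of glutamate oxidase, HRP and Amplex Red were added. Initial and 30 min RT fluorescence reads were collected.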

[3] = qHTS of Trypanosoma Brucei Inhibitors: LOPAC Validation (AID 624147)
Method in brief: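 Luminescence from Kinase-Glo Plus, added after a 45-minute room-temperature reaction, served as the end-point read-out. The enzyme and substrate were preincubated with compound before ADP (130 uM final) initiated turnover. Concentration-effect curves came from normalized qHTS data.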

[4] = target: Glucagon-like peptide 1 receptor (Homo sapiens) (UniProt P43220); assay: qHTS of GLP-1 Receptor Agonists: LOPAC Validation (AID 624148);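 further: luminescence from a luciferase reporter switched on by cAMP; higher luminescence signal means agonism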
Method in brief: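 Agonism scored as increased luciferase luminescence driven by cAMP in HEK293 clones carrying GLP-1R. Cells settled 12 hours, received compound for 4-6 hr at 37 deg C, 5% CO2, and were read after 12 min detection reagent at RT.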

[5] = qHTS of Nrf2 Activators: LOPAC Validation (AID 624149)
Method in brief: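 Luciferase signal from ARE activation, read with Steady-Glo after 30 min at room temperature. Compounds were pin-transferred onto AREc32_Fluc cells (1000/well, OPTI-MEM/5% FBS, seeded overnight) and left 24 hr at 37 deg C.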

[6] = HTS Assay for Allosteric Antagonists of the Human D2 Dopamine Receptor: Hit Validation in HTRF (AID 624455);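 further: stable D1 dopamine receptor cell line scored for blocking the D1 response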
Method in brief: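 Inhibition of the D1-mediated response was measured by HTRF. Cells used were a line stably expressing the D1 dopamine receptor.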

Sequence of Glutaminase kidney isoform, mitochondrial (Homo sapiens) (O94925 whole entry, looked up, canonical isoform): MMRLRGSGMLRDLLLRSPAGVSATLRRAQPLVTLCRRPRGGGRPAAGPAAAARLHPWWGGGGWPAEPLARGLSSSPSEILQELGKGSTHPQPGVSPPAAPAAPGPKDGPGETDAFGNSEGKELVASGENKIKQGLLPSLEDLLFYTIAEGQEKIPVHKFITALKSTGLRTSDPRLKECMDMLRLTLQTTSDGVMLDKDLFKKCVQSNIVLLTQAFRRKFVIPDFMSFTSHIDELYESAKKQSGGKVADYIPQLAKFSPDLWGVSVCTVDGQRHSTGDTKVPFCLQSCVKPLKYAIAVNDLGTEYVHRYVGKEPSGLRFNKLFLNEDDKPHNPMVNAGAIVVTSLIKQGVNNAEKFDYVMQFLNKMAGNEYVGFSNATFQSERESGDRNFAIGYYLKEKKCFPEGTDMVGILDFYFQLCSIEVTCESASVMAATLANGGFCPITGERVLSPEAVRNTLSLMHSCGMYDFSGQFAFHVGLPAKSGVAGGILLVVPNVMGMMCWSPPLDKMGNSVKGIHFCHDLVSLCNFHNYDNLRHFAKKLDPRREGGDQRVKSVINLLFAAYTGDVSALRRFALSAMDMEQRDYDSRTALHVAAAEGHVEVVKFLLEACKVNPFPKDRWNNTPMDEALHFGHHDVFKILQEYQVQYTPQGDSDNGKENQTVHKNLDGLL
Sequence of Glucagon-like peptide 1 receptor (Homo sapiens) (P43220 whole entry, looked up): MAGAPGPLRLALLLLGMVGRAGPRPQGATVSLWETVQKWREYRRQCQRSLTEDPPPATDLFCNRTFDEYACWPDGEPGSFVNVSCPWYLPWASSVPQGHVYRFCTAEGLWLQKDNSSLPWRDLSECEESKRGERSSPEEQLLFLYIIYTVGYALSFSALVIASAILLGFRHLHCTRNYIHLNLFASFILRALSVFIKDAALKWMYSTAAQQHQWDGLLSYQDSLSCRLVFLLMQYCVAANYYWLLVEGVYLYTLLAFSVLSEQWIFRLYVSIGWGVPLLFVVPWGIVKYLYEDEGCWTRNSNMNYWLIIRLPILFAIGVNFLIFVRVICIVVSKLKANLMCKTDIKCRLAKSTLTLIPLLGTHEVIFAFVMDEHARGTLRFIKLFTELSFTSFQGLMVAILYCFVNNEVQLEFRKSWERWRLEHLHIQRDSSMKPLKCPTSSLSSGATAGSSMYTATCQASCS
Sequence of Voltage-gated inwardly rectifying potassium channel KCNH2 (Homo sapiens) (Q12809 whole entry, looked up): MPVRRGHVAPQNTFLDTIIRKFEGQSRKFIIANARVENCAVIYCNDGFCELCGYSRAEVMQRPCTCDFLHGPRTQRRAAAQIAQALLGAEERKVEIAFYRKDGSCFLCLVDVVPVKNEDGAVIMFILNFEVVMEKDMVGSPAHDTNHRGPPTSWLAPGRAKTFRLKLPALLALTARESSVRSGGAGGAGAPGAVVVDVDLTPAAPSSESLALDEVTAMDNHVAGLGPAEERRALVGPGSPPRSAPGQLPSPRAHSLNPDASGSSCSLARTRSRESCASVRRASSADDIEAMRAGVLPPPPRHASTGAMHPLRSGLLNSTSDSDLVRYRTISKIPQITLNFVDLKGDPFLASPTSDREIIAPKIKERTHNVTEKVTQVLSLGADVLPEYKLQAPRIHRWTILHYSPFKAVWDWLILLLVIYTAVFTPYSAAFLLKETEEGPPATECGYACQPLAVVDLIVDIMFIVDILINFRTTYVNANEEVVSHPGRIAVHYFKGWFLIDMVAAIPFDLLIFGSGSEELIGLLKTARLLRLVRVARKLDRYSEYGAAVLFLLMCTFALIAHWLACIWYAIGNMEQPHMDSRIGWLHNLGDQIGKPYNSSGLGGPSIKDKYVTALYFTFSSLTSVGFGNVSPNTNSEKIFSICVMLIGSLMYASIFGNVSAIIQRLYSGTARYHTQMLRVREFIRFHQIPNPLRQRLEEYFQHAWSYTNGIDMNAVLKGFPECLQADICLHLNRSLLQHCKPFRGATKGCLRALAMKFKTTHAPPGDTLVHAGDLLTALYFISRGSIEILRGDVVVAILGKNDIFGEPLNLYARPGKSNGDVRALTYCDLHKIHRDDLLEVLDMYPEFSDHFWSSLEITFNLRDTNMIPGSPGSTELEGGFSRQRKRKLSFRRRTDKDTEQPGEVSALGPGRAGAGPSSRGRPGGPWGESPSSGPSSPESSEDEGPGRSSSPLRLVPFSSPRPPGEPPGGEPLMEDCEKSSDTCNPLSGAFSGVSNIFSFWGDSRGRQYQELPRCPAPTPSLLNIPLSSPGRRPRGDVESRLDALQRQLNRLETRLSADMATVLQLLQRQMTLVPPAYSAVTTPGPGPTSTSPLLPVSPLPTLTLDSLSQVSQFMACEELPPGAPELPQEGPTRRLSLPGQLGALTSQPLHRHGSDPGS

SMILES | Potency [1] | Potency [2] | Potency [3] | Potency [4] | Potency [5] | Potency [6]
COC(=O)C1=C(C)NC(C)=C([N+](=O)[O-])C1c1ccccc1C(F)(F)F (stereo unspecified) | inactive | inactive | inactive | inactive | inactive | inactive
CCCCCCCCCCC/C=C\C(C)(C)/C=C\CCCC(=O)O | inactive | inactive | inactive | inactive | inactive | inactive
O=[N+]([O-])c1cccc2c(Br)[nH]nc12 | inactive | inactive | inactive | inactive | inactive | inactive
CCCn1c(=O)c2[nH]c(-c3ccc(S(=O)(=O)O)cc3)nc2n(CCC)c1=O | inactive | inactive | inactive | inactive | inactive | inactive
CCN1C(=O)C=CC1=O | inactive | inactive | inactive | inactive | inactive | inactive
Nc1ccc(CCNc2ncnc3c2ncn3C2OC(CO)C(O)C2O)cc1 (stereo unspecified) | inactive | inactive | inactive | inactive | inactive | inactive
CC(C)Cn1c(=O)n(C)c(=O)c2[nH]cnc21 | inactive | inactive | inactive | inactive | inactive | inactive
CC(N)(C(=O)O)c1ccc(C(=O)O)cc1 (stereo unspecified) | inactive | inactive | inactive | inactive | inactive | inactive
CCCCS(=N)(=O)CC[C@H](N)C(=O)O (stereo partly specified) | inactive | inactive | inactive | inactive | inactive | inactive
NCCCCN | inactive | inactive | inactive | inactive | inactive | inactive
Cn1c(=O)c2c(nc(/C=C/c3cccc(Cl)c3)n2C)n(C)c1=O | 11.2 µM (active) | inactive | inactive | inactive | inactive | inactive
NCCC1CCCC(CCN)N1 (stereo unspecified) | inactive | inactive | inactive | inactive | inactive | inactive
COc1ccc(NC(=O)c2ccc(-c3ccc(-c4noc(C)n4)cc3C)cc2)cc1N1CCN(C)CC1 | 3.55 µM (active) | inactive | inactive | inactive | inactive | inactive
O=c1cc(O)cc(/C=C/c2ccc(O)c(O)c2)o1 | inactive | 1.12 µM (active) | inactive | inactive | inactive | inactive
CC(=O)NCCc1c[nH]c2ccc(O)cc12 | inactive | 1 µM (active) | inactive | inactive | inactive | inactive
CC(C)(C)c1cc(/C=C(\C#N)C(N)=S)cc(C(C)(C)C)c1O | 11.2 µM (active) | 4.47 µM (active) | inactive | inactive | inactive | inactive
CN[C@H](CC(=O)O)C(=O)O | inactive | inactive | inactive | inactive | inactive | inactive
N#Cc1cc2nc(O)c(O)nc2cc1[N+](=O)[O-] | inactive | inactive | inactive | inactive | inactive | inactive
Cn1c(=O)c2[nH]c(C3CCCC3)nc2n(C)c1=O | inactive | inactive | inactive | inactive | inactive | inactive
N#C/C(=C\c1ccc(O)c(O)c1)C(=O)NCCCNC(=O)/C(C#N)=C/c1ccc(O)c(O)c1 | inactive | inactive | inactive | inactive | inactive | inactive
NC(=Nc1ccccc1)NC(=O)c1nc(Cl)c(N)nc1N | 14.1 µM (active) | inactive | inactive | inactive | inactive | inactive
O=c1[nH]c2ccccc2c2ccccc12 | inactive | inactive | inactive | inactive | inactive | inactive

SMILES | Potency [1] | Potency [2] | Potency [3] | Potency [4] | Potency [5] | Potency [6]
c1ccc2c(c1)CC(N1CCN(c3cccc4c3OCCO4)CC1)C2 | 15.8 µM (active) | inactive | inactive | inactive | inactive | inactive
O=C(O)[C@H]1NCCC[C@H]1C(=O)O | inactive | inactive | inactive | inactive | inactive | inactive
O=C(O)CCC(=O)N1CCCC1C(=O)O (stereo unspecified) | inactive | inactive | inactive | inactive | inactive | inactive
COc1ccc2c(c1)c(CC(=O)O)c(C)n2C(=O)c1ccccc1 | inactive | inactive | inactive | inactive | inactive | inactive
O=C(O)c1cc(=O)cc(C(=O)O)[nH]1 | inactive | inactive | inactive | inactive | inactive | inactive
O=C1NC(=O)c2cc(Nc3ccccc3)c(Nc3ccccc3)cc21 | 12.6 µM (active) | 2.51 µM (active) | inactive | inactive | inactive | inactive
CNc1ncnc2c1ncn2[C@H]1C[C@H](OP(=O)(O)O)[C@@H](COP(=O)(O)O)O1 | inactive | inactive | inactive | inactive | inactive | inactive
CCC1(O)CC2CN(CCc3c([nH]c4ccccc34)[C@@](C(=O)OC)(c3cc4c(cc3OC)N(C=O)C3[C@]45CCN4CC=C[C@@](CC)([C@@H](OC(C)=O)[C@]3(O)C(=O)OC)[C@H]45)C2)C1 (stereo partly specified) | inactive | 7.08 µM (active) | inactive | inactive | inactive | inactive
O=C1OC(=O)C2C3CCC(O3)C12 (stereo unspecified) | inactive | inactive | inactive | inactive | inactive | inactive
C#CC(N)CCC(=O)O (stereo unspecified) | inactive | inactive | inactive | inactive | inactive | inactive
Cc1ccc([N+](=O)[O-])cc1S(=O)(=O)N(C)C | inactive | inactive | inactive | inactive | inactive | inactive
N=C(N)SCCc1cnc[nH]1 | inactive | inactive | inactive | inactive |  | inactive
O=C(O)c1cc2cc(F)ccc2[nH]1 | inactive | inactive | inactive | inactive | inactive | inactive
O=c1[nH]c2cc(Cl)ccc2c(O)c1-c1ccc(Oc2ccccc2)cc1 | inactive | inactive | inactive | inactive | inactive | inactive
CO/N=C(\C(=O)N[C@@H]1C(=O)N2C(C(=O)O)=C(CSc3nc(=O)c(O)nn3C)CSC12)c1csc(N)n1 (stereo partly specified) | inactive | inactive | inactive | inactive | inactive | inactive
C[C@H](NC(=O)/C(C#N)=C/c1ccc(O)c(O)c1)c1ccccc1 | inactive | 0.794 µM (active) | inactive | inactive |  | inactive
CC(N)=O | inactive | inactive | inactive | inactive | inactive | inactive
NC1(C(=O)O)CCc2cc(C(=O)O)ccc21 (stereo unspecified) | inactive | inactive | inactive | inactive |  | inactive
CCCCCCCCCC[Si](C)(C)CCC(=O)NC(Cc1ccc(C)cc1)c1ccccc1 (stereo unspecified) | inactive | inactive | inactive | inactive | inactive | inactive
COc1cc(C(O)C(=O)O)ccc1O (stereo unspecified) | inactive | 2.82 µM (active) | inactive | inactive |  | inactive
CCCCCCCCCC(=O)NC(CN1CCOCC1)[C@H](O)c1ccccc1 (stereo partly specified) | 12.6 µM (active) | inactive | inactive | inactive | inactive | inactive
CC(=O)[C@H]1CCC2C3CC=C4C[C@@H](OS(=O)(=O)O)CC[C@]4(C)C3CC[C@@]21C (stereo partly specified) | inactive | inactive | inactive | inactive | inactive | inactive

SMILES | Potency [1] | Potency [2] | Potency [3] | Potency [4] | Potency [5] | Potency [6]
CCCCCCC/C=C\CCCCCCCCC(=O)O | inactive | inactive | inactive | inactive | inactive | inactive
CC[N+](CC)(CC)CC(=O)Nc1c(C)cccc1C | inactive | inactive | inactive | inactive | inactive | inactive
CC1CCN=C(N)S1 (stereo unspecified) | inactive | inactive | inactive | inactive | inactive | inactive
NC1C=CC=C(C(=O)O)C1 (stereo unspecified) | inactive | inactive | inactive | inactive | inactive | inactive
NCC(O)(CS(=O)(=O)O)c1ccc(Cl)cc1 (stereo unspecified) | inactive | inactive | inactive | inactive | inactive | inactive
c1ccc(CN2CCC3(CCCc4ccccc43)CC2)cc1 | 3.98 µM (active) | inactive | inactive | inactive | inactive | inactive
Nn1nnc2ccccc21 | inactive | inactive | inactive | inactive | inactive | inactive
COc1ccccc1N1CCN(CCCCN2C(=O)c3ccccc3C2=O)CC1 | 2.24 µM (active) | inactive | inactive | inactive | inactive | inactive
CC(C)C[C@H](NC(=O)C1OC1C(=O)O)C(=O)NCCCCN=C(N)N (stereo partly specified) | inactive | inactive | inactive | inactive | inactive | inactive
CCC(=O)N1CCN(C(=O)c2ccccc2)CC1 | inactive | inactive | inactive | inactive | inactive | inactive
N[C@@H](CCC(=O)N[C@H](CSN=O)C(=O)NCC(=O)O)C(=O)O | inactive | inactive | inactive | inactive |  | inactive
C[C@@]1(C2CCCC2)Cc2cc(OCC(=O)O)c(Cl)c(Cl)c2C1=O | inactive | inactive | inactive | inactive | inactive | inactive
N[C@H](C(=O)O)[C@H](O)C(=O)O | inactive | inactive | inactive | inactive | inactive | inactive
CC(C)[C@H](NC(=O)OCc1ccccc1)C(=O)N[C@H](C=O)Cc1ccccc1 (Cbz-Val-Phe-aldehyde) | inactive | inactive | inactive | inactive | inactive | inactive
CCCCCC(O)CCCC(=O)O (stereo unspecified) | inactive | inactive |  | inactive | inactive | inactive
O=C(O)c1cccnc1C(=O)O | inactive | inactive | inactive |  | inactive | inactive
CC(C)(C)NCC(O)COc1cccc2[nH]c(=O)[nH]c12 (stereo unspecified) | inactive | inactive | inactive |  |  | inactive
Cc1nc(N=Nc2cc(S(=O)(=O)O)c3cc([N+](=O)[O-])cc(S(=O)(=O)O)c3c2)c(COP(=O)(O)O)c(C=O)c1O | inactive | inactive | inactive |  | inactive | inactive
N#CC(=C(\N)Sc1ccccc1N)/C(C#N)=C(/N)Sc1ccccc1N | inactive | 12.6 µM (active) |  | inactive | inactive | 
NC(N)=NC(N)=Nc1ccccc1 | inactive | inactive | inactive |  | inactive | inactive
